Experimental findings from the antibiotic and cytotoxicity screens of Wong et al. (2023) are described below.

Out of some 39,000 compounds screened, about 1,500 (3.8%) were called active. The list comes from a sample in which actives are over-represented; it also holds similar structures and randomly drawn compounds.

This assay deals with HSkMC (human skeletal muscle cells). The assay can be described thus: cytotoxicity call (relative viability < 0.9). The settings on record: 10 µM.
As for `C[C@@H]1CN([C@H](C)CO)C(=O)c2cccc(NC(=O)Nc3ccc(C(F)(F)F)cc3)c2O[C@H]1CN(C)Cc1ccc(-c2ccccc2)cc1`, the cytotoxicity call was “inactive”. Consider `C[C@@H]1CCCCO[C@H](CN(C)Cc2ccc(Cl)c(Cl)c2)[C@@H](C)CN([C@@H](C)CO)C(=O)c2cc(NS(=O)(=O)c3ccc(Cl)cc3)ccc2O1`, for which the cytotoxicity call was “active”.

As for `O=C(C[C@H]1C[C@@H]2c3cc(NS(=O)(=O)c4ccc(F)cc4)ccc3O[C@@H]2[C@@H](CO)O1)N1CCOCC1`, the cytotoxicity call was “inactive”.

`C[C@H](CO)N1C[C@H](C)[C@@H](CN(C)C(=O)C2CCC2)Oc2cc(C#Cc3ccncc3)ccc2S1(=O)=O`: the cytotoxicity call is “inactive”. In the case of `C[C@@H]1CN([C@@H](C)CO)C(=O)c2cc(NS(=O)(=O)c3ccc(F)cc3)ccc2O[C@H]1CN(C)Cc1ccc(-c2ccccc2)cc1` it was “inactive”; in that of `Cc1c2oc3c(C)ccc(C(=O)OC(C)C4NC(=O)C(C(C)C)N(C)C(=O)CN(C)C(=O)C5CCCN5C(=O)C(C(C)C)NC4=O)c3nc-2c(C(=O)OC(C)C2NC(=O)C(C(C)C)N(C)C(=O)CN(C)C(=O)C3CCCN3C(=O)C(C(C)C)NC2=O)c(N)c1=O` (configuration not stated), “inactive”. Then `COc1ccc(NC(=O)Nc2ccc3c(c2)C(=O)N([C@@H](C)CO)C[C@H](C)[C@H](CN(C)Cc2ccc(C(F)(F)F)cc2)OCCCC[C@H](C)O3)cc1`, with “inactive”. On to `NC(=O)c1cccc(S(N)(=O)=O)c1`, for which the cytotoxicity call was “inactive”.

With `C[C@H]1CN([C@@H](C)CO)C(=O)c2c(c3ccccc3n2C)-c2ccccc2CO[C@H]1CN(C)C(=O)c1cc(Cl)cc(Cl)c1`, the cytotoxicity call is “inactive”. As for `CC(C)NC(=O)Nc1ccc2c(c1)CC(=O)N([C@@H](C)CO)C[C@@H](C)[C@H](CN(C)S(=O)(=O)c1ccc(Cl)cc1)O2`, the cytotoxicity call is “inactive”. Then `C[C@H](CO)N1C[C@H](C)[C@H](CN(C)Cc2cccc(C(F)(F)F)c2)Oc2ncc(/C=C/c3ccccc3)cc2C1=O`, with “active”; and `C[C@@H]1CCCCO[C@@H](CN(C)Cc2ccc(C(F)(F)F)cc2)[C@H](C)CN([C@H](C)CO)C(=O)c2cc(NC(=O)Nc3ccc(C(F)(F)F)cc3)ccc2O1`, with “inactive”; and `CN(C)CC(=O)N[C@@H]1CC[C@@H](CC(=O)NCCN2CCCCC2)O[C@H]1CO`, with “inactive”.

Consider `COc1ccc(S(=O)(=O)Nc2cccc3c2O[C@@H](CN(C)Cc2ccncc2)[C@H](C)CN([C@@H](C)CO)C3=O)cc1`, for which the cytotoxicity call was “inactive”. Consider `COc1cc(-c2ccc(NN=C3C=Cc4c(S(=O)(=O)O)cc(S(=O)(=O)O)c(N)c4C3=O)c(OC)c2)ccc1NN=C1C=Cc2c(S(=O)(=O)O)cc(S(=O)(=O)O)c(N)c2C1=O`, for which the cytotoxicity call was “active”. For the compound `Cc1ccc(S(=O)(=O)Nc2cccc3c2O[C@@H](CN(C)S(C)(=O)=O)[C@@H](C)CN([C@H](C)CO)C3=O)cc1`, the cytotoxicity call was “inactive”.

As to `COc1ccc(-c2ccccn2)cc1`, the cytotoxicity call was “inactive”. Then `CC(C)(C)S(=O)N1Cc2cc(C(=O)N3CCN(Cc4ccccc4)CC3)nc(-c3cccc(-c4cc5ccccc5o4)c3)c2[C@H]1CCO` (some centres not stated), with “active”. Turning to `COc1cccc(S(=O)(=O)Nc2ccc3c(c2)[C@@H]2C[C@H](CC(=O)N4CCCCC4)O[C@H](CO)[C@@H]2O3)c1`, the cytotoxicity call was “inactive”.

As for `CC(C)NC(=O)N(C)C[C@@H]1OCCCC[C@@H](C)Oc2ccc(NC(=O)CCCCCC(=O)Nc3ccccc3N)cc2C(=O)N([C@H](C)CO)C[C@H]1C`, the cytotoxicity call was “inactive”. Then `O=C(C[C@@H]1CC=CCC[C@@H](Cc2ccc(F)cc2)C(=O)OC[C@H](Cc2c[nH]c3ccccc23)NC1=O)N[C@@H](CO)Cc1ccccc1`, with “inactive”. For the compound `C[C@@H]1CCCCO[C@@H](CN(C)S(=O)(=O)c2cccs2)[C@@H](C)CN([C@@H](C)CO)C(=O)c2cc(NC(=O)Nc3ccccc3)ccc2O1`, the cytotoxicity call is “inactive”. In the case of `[O-][NH2+]N1CCCCC1` it was “inactive”; in that of `C[C@@H]1CN([C@@H](C)CO)C(=O)c2cccc(NS(=O)(=O)c3ccc(Cl)cc3)c2O[C@H]1CN(C)Cc1ccc(-c2ccccc2)cc1`, “inactive”; in that of `COc1ccc(S(=O)(=O)N(C)C[C@H]2OCCCC[C@H](C)Oc3ccc(NC(=O)C4CCCCC4)cc3C(=O)N([C@H](C)CO)C[C@@H]2C)cc1`, “inactive”. Then `C[C@H]1CN([C@@H](C)CO)C(=O)c2cccc(NC(=O)c3ccc(-c4nccs4)cc3)c2O[C@@H]1CN(C)Cc1ccccc1`, with “inactive”; and `COC[C@H](NC(=O)c1cnc(C)s1)C(=O)N[C@@H](COC)C(=O)N[C@@H](Cc1ccccc1)C(=O)[C@@]1(C)CO1`, with “active”; and `C[C@H]1CN([C@@H](C)CO)C(=O)c2cccc(NC(=O)Nc3ccc(C(F)(F)F)cc3)c2O[C@H]1CN(C)C(=O)Nc1ccc(C(F)(F)F)cc1`, with “inactive”. In the case of `COc1ccc(NC(=O)Nc2cccc3c2O[C@@H](CN(C)Cc2ccc(Cl)c(Cl)c2)[C@H](C)CN([C@@H](C)CO)C3=O)cc1` it was “inactive”; in that of `C[C@@H]1CN([C@H](C)CO)C(=O)c2cc(NC(=O)Nc3ccc(C(F)(F)F)cc3)ccc2O[C@@H](C)CCCCO[C@@H]1CN(C)Cc1ccccc1`, “active”; in that of `O=C1CCNc2cc3ccccc3cc21`, “active”. As to `C[C@H](CO)N1C[C@H](C)[C@H](CN(C)Cc2ccc(Cl)c(Cl)c2)Oc2ccc(NC(=O)Nc3ccc(C(F)(F)F)cc3)cc2C1=O`, the cytotoxicity call was “active”. For the compound `COc1ccc(C#Cc2ccc([C@@H]3[C@@H](CO)N4CCCCN(S(=O)(=O)c5cn(C)cn5)C[C@H]34)cc2)cc1`, the cytotoxicity call is “active”. Then `CC(C)(C)NC(=O)C[n+]1cccc(/C=N/O)c1`, with “inactive”. Then `C[C@@H]1CCCCO[C@@H](CN(C)Cc2ccc(C(=O)O)cc2)[C@H](C)CN([C@H](C)CO)C(=O)c2cc(NC(=O)NC3CCCCC3)ccc2O1`, with “inactive”; and `C[C@@H]1CN([C@H](C)CO)C(=O)c2cc(NC(=O)Nc3ccc(F)cc3)ccc2O[C@@H](C)CCCCO[C@H]1CN(C)Cc1ccc(C(F)(F)F)cc1`, with “active”; and `COc1cc(C(=O)O)ccc1NC(=O)[C@@H]1N[C@@H](CC(C)(C)C)[C@](C#N)(c2ccc(Cl)cc2F)[C@H]1c1cccc(Cl)c1F`, with “active”. Then `O=c1cc(O)nc[nH]1`, with “inactive”; and `Cc1noc(C)c1S(=O)(=O)Nc1ccc2c(c1)CC(=O)N([C@@H](C)CO)C[C@@H](C)[C@H](CN(C)S(=O)(=O)c1ccccc1)O2`, with “inactive”; and `C[C@@H]1CCCCO[C@@H](CN(C)Cc2ccccc2)[C@H](C)CN([C@@H](C)CO)C(=O)c2cc(NC(=O)c3ccncc3)ccc2O1`, with “inactive”. Consider `C[C@@H]1CN([C@@H](C)CO)C(=O)c2cc(NC(=O)Nc3cccc4ccccc34)ccc2O[C@@H](C)CCCCO[C@H]1CN(C)C`, for which the cytotoxicity call is “inactive”. Then `COc1ccc([Si](C)(C)[C@H]2[C@H](CCO)O[C@@]3(C(=O)N(Cc4ccc(N(C=O)c5ccccc5)cc4)c4ccccc43)[C@@H]2C)cc1`, with “inactive”; and `C[C@H]1CCCCO[C@@H](CN(C)Cc2ccc(C(=O)O)cc2)[C@@H](C)CN([C@@H](C)CO)C(=O)c2cc(NC(=O)NC3CCCCC3)ccc2O1`, with “inactive”. Then `COc1cccc(C#Cc2ccc3c(c2)O[C@H](CN(C)S(=O)(=O)c2ccccc2F)[C@@H](C)CN([C@@H](C)CO)S3(=O)=O)c1`, with “inactive”. With `C[C@@H]1CN([C@@H](C)CO)C(=O)c2cc(NC(=O)CCN3CCOCC3)ccc2O[C@@H]1CN(C)CC1CC1`, the cytotoxicity call was “inactive”. `C[C@@H]1CCCCO[C@H](CN(C)Cc2ccncc2)[C@@H](C)CN([C@H](C)CO)C(=O)c2cc(NS(C)(=O)=O)ccc2O1`: the cytotoxicity call was “inactive”.

For `COc1ccc(S(=O)(=O)Nc2cccc3c2O[C@@H](CN(C)S(=O)(=O)c2cn(C)cn2)[C@H](C)CN([C@H](C)CO)C3=O)cc1`, the cytotoxicity call is “inactive”. Then `C[C@H](CO)N1C[C@H](C)[C@H](CN(C)C(=O)Nc2ccc(F)cc2)OCCCC[C@H](C)Oc2ccc(NC(=O)Nc3ccc(F)cc3)cc2C1=O`, with “inactive”; and `C[C@H]1CN([C@@H](C)CO)C(=O)Cc2cc(NC(=O)Nc3ccc(C(F)(F)F)cc3)ccc2O[C@H]1CN(C)S(C)(=O)=O`, with “inactive”; and `C[C@@H]1CN([C@H](C)CO)C(=O)c2cc(NC(=O)CCN3CCOCC3)ccc2O[C@H]1CN(C)Cc1ccncc1`, with “inactive”. Then `C[C@H]1CN([C@@H](C)CO)C(=O)Cc2cc(NC(=O)CCC(F)(F)F)ccc2O[C@H]1CN(C)S(=O)(=O)c1cccs1`, with “inactive”; and `COc1ccccc1C#Cc1ccc2c(c1)O[C@H](CN(C)Cc1cccnc1)[C@@H](C)CN([C@H](C)CO)S2(=O)=O`, with “inactive”. In the case of `C[C@H](CO)N1C[C@H](C)[C@@H](CN(C)Cc2ccc(C(F)(F)F)cc2)Oc2ccc(NC(=O)Nc3cccc4ccccc34)cc2CC1=O` it was “inactive”; in that of `C[C@H]1CN([C@@H](C)CO)C(=O)Cc2cc(NC(=O)Nc3ccccc3)ccc2O[C@H]1CN(C)Cc1ccc(Oc2ccccc2)cc1`, “active”; in that of `C=CCNC(=O)[C@H]1[C@@H]2C(=O)O[C@@H](c3ccccc3)[C@@H](c3ccccc3)N2[C@@H](c2ccccc2OCCO)[C@]12C(=O)Nc1ccc(C#CC3(O)CCCCCC3)cc12`, “inactive”.

Take `C[C@H](CO)N1C[C@H](C)[C@@H](CN(C)C(=O)Cc2ccncc2)Oc2cc(C#CC3CCCCC3)ccc2S1(=O)=O`: the cytotoxicity call was “inactive”.

Consider `C[C@@H]1CCCCO[C@H](CN(C)Cc2ccc3c(c2)OCO3)[C@@H](C)CN([C@@H](C)CO)C(=O)c2cc(NC(=O)Nc3cccc4ccccc34)ccc2O1`, for which the cytotoxicity call was “inactive”. Turning to `Cc1ccc(S(=O)(=O)Nc2cccc3c2O[C@H](CN(C)CC2CC2)[C@H](C)CN([C@@H](C)CO)C3=O)cc1`, the cytotoxicity call was “inactive”. In the case of `C[C@@H]1CN([C@H](C)CO)C(=O)c2cccc(NC(=O)CCCCCC(=O)Nc3ccccc3N)c2O[C@H]1CN(C)Cc1ccccc1`, the cytotoxicity call is “inactive”. As to `Cc1ccc(S(=O)(=O)Nc2ccc3c(c2)C(=O)N([C@@H](C)CO)C[C@@H](C)[C@H](CN(C)C(=O)Nc2ccc(C(F)(F)F)cc2)O3)cc1`, the cytotoxicity call was “inactive”. In the case of `CCS(=O)(=O)N[C@H]1C=C[C@@H](CC(=O)NCc2ccc(Cl)cc2)O[C@@H]1CO` it was “inactive”; in that of `C[C@H](CO)N1C[C@H](C)[C@@H](CN(C)Cc2ccc(Cl)c(Cl)c2)Oc2ccc(NS(=O)(=O)c3cccs3)cc2CC1=O`, “inactive”.
